{
  "source": "PubChem BioAssay AID1900",
  "about": "(Broad Institute, 2009)",
  "note": "The campaign covered roughly 3,200 compounds. About 2,900 (91%) were called active.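 How the source made its calls: active means fitted half-maximal effect concentration at most a set number of log units above the top dose; inactive means fitted half-maximal concentration further above the top dose.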 So high a share suggests a set chosen from earlier hits. The list shows a part of the results. Measured potencies and affinities stand elsewhere.",
  "data": [
    {"test": "Streptococcus pyogenes SK(-)GAS viability under kanamycin – luminescence, BacTiterGlo, confirmation, counter-screen for streptokinase expression inhibitor project, dose response (AID 1900)", "conditions": "6 h; at 15 µM (top of the series)", "values": [
      {"smiles": "COc1cccc2sc(Nc3nnc(-c4ccccc4Cl)o3)nc12", "activity change, negative = inhibition": "-41.8% (active)"},
      {"smiles": "CC(C)(C)c1csc(NNC(=O)c2ccc(Br)cc2)n1", "activity change, negative = inhibition": "-78.7% (active)"},
      {"smiles": "COc1ccccc1N=c1oc2cc(O)ccc2cc1C(N)=O", "activity change, negative = inhibition": "-48.9% (active)"},
      {"smiles": "N#C/C(=C\\c1ccc(/C=C(/C#N)c2nn(CCO)c(N)c2C#N)cc1)c1nn(CCO)c(N)c1C#N", "activity change, negative = inhibition": "-56% (active)"},
      {"smiles": "O=C(Nc1ccccc1Sc1ccccc1)c1ccccc1F", "activity change, negative = inhibition": "-63% (active)"},
      {"smiles": "O=C(Nc1cccc(-c2nc3ccccc3[nH]2)c1)c1ccc(C(=O)Nc2cccc(-c3nc4ccccc4[nH]3)c2)cc1", "activity change, negative = inhibition": "-32.9% (active)"},
      {"smiles": "FC(F)Oc1ccccc1C1CC(c2ccc(Br)s2)Nc2ncnn21", "note": "(configuration not stated)", "activity change, negative = inhibition": "-52.4% (active)"}
    ]}
  ]
}
